In publication PMC4336329 (PLoS ONE, 2015):
Hit rate of the full screen: of about 310,000 compounds, about 2,200 (0.71%) showed an effect of 50% or more. The effect is printed as a negative number. The list comes from a sample in which strong results are over-represented; it also holds similar structures and randomly drawn compounds.

molecular target: human ether-à-go-go-related gene (hERG) potassium channel (human, UniProt Q12809); assay: primary screen, population patch clamp on CHO cells stably expressing hERG; higher = less effect of the substance
Sequence (Q12809 whole entry, looked up): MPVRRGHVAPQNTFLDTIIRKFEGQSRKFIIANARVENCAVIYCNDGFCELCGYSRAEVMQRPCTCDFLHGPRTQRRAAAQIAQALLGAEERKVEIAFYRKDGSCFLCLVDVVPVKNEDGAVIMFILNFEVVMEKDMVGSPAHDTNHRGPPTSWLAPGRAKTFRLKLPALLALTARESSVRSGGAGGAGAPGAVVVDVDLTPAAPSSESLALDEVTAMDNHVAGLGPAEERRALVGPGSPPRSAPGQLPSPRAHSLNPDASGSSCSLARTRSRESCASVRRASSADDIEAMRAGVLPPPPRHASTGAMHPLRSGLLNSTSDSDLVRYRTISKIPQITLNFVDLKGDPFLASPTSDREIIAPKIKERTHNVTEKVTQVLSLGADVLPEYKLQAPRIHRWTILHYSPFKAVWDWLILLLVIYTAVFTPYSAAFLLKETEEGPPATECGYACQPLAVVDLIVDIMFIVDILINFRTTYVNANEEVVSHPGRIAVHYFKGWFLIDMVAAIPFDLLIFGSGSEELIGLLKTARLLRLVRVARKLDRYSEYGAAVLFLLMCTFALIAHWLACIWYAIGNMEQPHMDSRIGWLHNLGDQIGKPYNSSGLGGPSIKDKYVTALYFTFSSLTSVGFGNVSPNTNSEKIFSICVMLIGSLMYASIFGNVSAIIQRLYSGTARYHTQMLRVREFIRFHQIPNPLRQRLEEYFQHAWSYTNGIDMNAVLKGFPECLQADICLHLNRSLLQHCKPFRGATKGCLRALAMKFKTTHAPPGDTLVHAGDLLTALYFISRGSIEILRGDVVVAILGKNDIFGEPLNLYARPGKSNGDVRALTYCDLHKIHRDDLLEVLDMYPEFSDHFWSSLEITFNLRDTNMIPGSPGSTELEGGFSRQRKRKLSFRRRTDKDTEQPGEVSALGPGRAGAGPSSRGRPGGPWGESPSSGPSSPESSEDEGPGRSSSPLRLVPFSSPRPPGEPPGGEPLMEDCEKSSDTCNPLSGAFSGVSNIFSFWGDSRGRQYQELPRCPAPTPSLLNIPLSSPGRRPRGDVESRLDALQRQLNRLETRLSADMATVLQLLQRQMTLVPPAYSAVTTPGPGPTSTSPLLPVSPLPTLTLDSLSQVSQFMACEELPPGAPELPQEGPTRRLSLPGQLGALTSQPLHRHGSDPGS

| Compound | hERG current change (%, negative = inhibition) at 1uM |
| --- | --- |
| COc1cccc(-c2noc(CCC(=O)NC3CCCCC3)n2)c1 | 0.894% |
| Cc1ccc(Cn2c(SCC(=O)N(C)C3CCS(=O)(=O)C3)nc3ccccc3c2=O)cc1 (stereo not shown) | -41.9% |
| Cn1c(SCCCC(=O)c2ccccc2)nnc1-c1ccncc1 | -24.9% |
| COCCNC(=O)c1cccc(OC2CCN(Cc3ccc(F)cc3OC)CC2)c1 | 10.6% |
| O=C1N=c2ccccc2=C1c1sc(=S)n(CC2CCCO2)c1O (stereo not shown) | 10.8% |
| Oc1ccccc1N1CCN(Cc2ncc(-c3ccccc3)o2)CC1 | 7% |
| CCOS(=O)(=O)[O-].CC[n+]1c(/C=C/Nc2ccccc2)oc2ccc(OC)cc21 | -68.8% |
| CSCCC(NS(=O)(=O)c1ccccc1F)C(=O)NCCCn1nc(C)cc1C (stereo not shown) | -1.95% |
| O=C(Cn1cnc2c(NC(=O)OCc3ccccc3)ncnc21)NCc1ccccn1 | 0.393% |
| Cc1ccc(S(=O)(=O)N(C)C)cc1NC(=O)COC(=O)C1CC1 | 17.3% |
| COc1ccc2oc(=N)c(-c3nnc4n3CCCCC4)cc2c1 | 1.02% |
| CC(C)CCn1c(SCCN2CCOCC2)nc2c1c(=O)[nH]c(=O)n2C | 1.89% |
| CCn1cc(C(=O)N2CCC3(CC2)OCCO3)c(=O)c2cc(S(=O)(=O)N3CCCC3)ccc21 | 15.9% |
| CCN1CCN(c2ncnc3sc(C(=O)Nc4ccccc4F)c(C)c23)CC1 | -50.9% |
| CCCCCCCCCCCCCCCC(=O)OC/C=C(C)/C=C/C=C(C)/C=C/C1=C(C)CCCC1(C)C | 10.2% |
| COc1ccc(S(=O)(=O)N2CCCN(CC(=O)Nc3ccc4c(c3)OCO4)CC2)cc1 | -15.1% |
| Cc1ccc(OCC(O)CN2CCN(CC(O)COc3ccc(C)cc3)CC2)cc1 (stereo not shown) | -8.83% |
| CCn1c(=O)c(C(=O)CN(C)Cc2ccc(F)cc2)c(N)n(Cc2ccccc2)c1=O | -33.6% |
| CCCSc1nc(C)c(C(C)=O)cc1C#N | 7.88% |
| COc1cc(CN2CCC(Oc3cc(C(=O)NC4CC4)ccc3OC)CC2)cc(OC)c1 | -62% |
| Cc1cc(N2CCN(Cc3nc(-c4ccc(F)cc4)oc3C)CC2)cc(C)n1 | -27.2% |
| CCOCCCNc1nc2nc3ccc(C)cn3c(=O)c2cc1C(=O)NCC1CCCO1 (stereo not shown) | -76% |
| Cc1ccc(N2C(=O)CC(NCc3ccc4c(c3)OCO4)C2=O)cc1Cl (stereo not shown) | -12.2% |
| O=C(c1cc(-c2ccccc2)nc2ccccc12)N1CCN(c2ccccn2)CC1 | 1.88% |

| Compound | hERG current change (%, negative = inhibition) at 1uM |
| --- | --- |
| Cc1cccn2c(=O)nc(SCC(=O)N3CCC(Cc4ccccc4)CC3)nc12 | -69.2% |
| COc1ccc(CCNC(=O)c2cc3c(=O)n4ccccc4nc3n(C3CCCCC3)c2=N)cc1 | -67.6% |
| O=c1cc(CO)oc(CN2CCCC2)c1O | -2.54% |
| Cc1ccc(C)c(NC(=S)NNC(=O)c2csc(C(C)C)c2)c1 | 0.742% |
| CN(C)CC(C)(C)CNC(C(=O)Nc1ccc(Cl)cc1C(F)(F)F)c1ccccc1 (stereo not shown) | -72.3% |
| COc1ccc(CC(=O)Nc2cc(S(=O)(=O)N3CCCCC3)ccc2N2CCN(C)CC2)cc1 | -7.26% |
| N=c1c(C(=O)NCCN2CCOCC2)cc2c(=O)n3ccccc3nc2n1Cc1ccc(F)cc1 | -19.2% |
| Cc1ccccc1Cn1c(C)nc2ccccc21 | 10.4% |
| CCOC(=O)c1c(NC(=O)c2ccc(S(=O)(=O)N3CCOCC3)cc2)sc2c1CC(C)(C)NC2(C)C | 11.9% |
| O=C1N(Cc2cccnc2)C[C@@H]2C[C@@H](c3cccc(Oc4ccccc4)c3)N3CCC[C@@]123 | -4.79% |
| Cl.Fc1ccc(C(OCCN2CCCC2)c2ccc(Br)cc2)cc1 (stereo not shown) | -66% |
| COCCNC(=S)N(Cc1cccs1)Cc1cc2cccc(C)c2[nH]c1=O | 15.9% |
| COc1ccc(S(=O)(=O)NCCc2csc(-c3cccnc3)n2)cc1 | -9.72% |
| Cc1ccc(C(=O)c2c3ccc([N+](=O)[O-])cc3[n+]([O-])n2CCC[NH3+])cc1.O=C([O-])C(F)(F)F | -14.7% |
| COC(=O)c1ccc(CN2CCC(Oc3ccc(C(=O)N4CCCCC4)cc3)CC2)cc1 | -11.3% |
| CCOC(=O)C1CCN(CC(O)COc2ccc(C(C)(C)C)cc2)CC1.Cl (stereo not shown) | -53.2% |
| CCOC(=O)c1ccc(CNCc2ccc(C)cc2)cc1 | -1.83% |
| CN(CC(=O)Nc1cccc(F)c1)C(=O)c1cc(S(=O)(=O)N2CCCCC2)ccc1N1CCOCC1 | 3.68% |
| COc1ccc(S(C)(=O)=O)cc1S(C)(=O)=O | 12.3% |
| O=C(CCC1CCN(C(=O)c2ccccc2Cl)CC1)NCc1ccc(F)cc1 | 4.08% |
| O=S(=O)(c1ccccc1)N1CCN(c2ccnc3cc(Cl)ccc23)CC1 | -79.9% |
| O=C(NCc1ccccc1Cl)C1CCN(S(=O)(=O)c2ccc(-n3cnnn3)cc2)CC1 | -3.01% |
| COC(=O)C1C(O)CCC2CN3CCc4c([nH]c5ccccc45)C3CC21 (stereo not shown) | 1.1% |
| O=C(N/N=C/c1ccccc1)C1CCCN1C(=O)c1cc([N+](=O)[O-])cc([N+](=O)[O-])c1 (stereo not shown) | 12.4% |

| Compound | hERG current change (%, negative = inhibition) at 1uM |
| --- | --- |
| O=[N+]([O-])c1ccc(S(=O)(=O)NCCN2CCOCC2)cc1 | 12.6% |
| COc1ccccc1C(=O)Nc1ccnn1C1CCN(Cc2cnn(C)c2)CC1 | -27% |
| O=C(CNC(=O)c1ccc(Cl)cc1)OCC(=O)c1ccccc1 | -0.984% |
| C=CCc1ccc(OCC(O)CN2CCC(Cc3ccccc3)CC2)c(OC)c1.Cl (stereo not shown) | -75% |
| Cc1cc(OCC(=O)NC2CCN(Cc3ccccc3)CC2)c2c(C)c(C)c(=O)oc2c1 | 7.38% |
| COc1ccc(C(=O)N/C(=C\c2ccccc2)C(=O)NC(CC(C)C)C(=O)O)cc1 (stereo not shown) | 21.4% |
| O=C(O)/C=C/c1ccc2c(c1)OCCO2 | 6.97% |
| OC(COc1ccccc1)CN1CCCC1 (stereo not shown) | 9.18% |
| COc1ccc(NC(=O)Nc2cc(C(=O)O)ccc2N2CC3CC(C2)c2cccc(=O)n2C3)c(OC)c1 (stereo not shown) | 5.08% |
| Cn1c(CN2CCCCC2)nc2cc([N+](=O)[O-])ccc21 | -2.57% |
| COc1ccc(/C=C(/NC(=O)c2ccccc2)C(=O)NCCCn2ccnc2)cc1OC | 15.3% |
| CCC(C)(C(=O)NC1CCCCC1)N(CC1CCCO1)C(=O)c1ccccn1 (stereo not shown) | -80.8% |
| CCN1CCCC1Cn1cnc2c([nH]c3cccc(Cl)c32)c1=O (stereo not shown) | -38.7% |
| c1ccc2oc(SCc3cn4ccccc4n3)nc2c1 | -12.5% |
| CCCCNC(=O)[C@H]1C[C@H]1[C@@H](O)[C@H](CO)NC(=O)[C@H](Cc1ccccc1)NC(=O)OC(C)(C)C | 11.5% |
| O=[N+]([O-])c1ccc(CN2CCC(Cc3ccccc3)CC2)cc1 | -9.62% |
| N#Cc1cccc(Nc2c3c(nc4ccccc24)CCCC3)c1 | -60.5% |
| CC(C)n1cnc2c(N(C)c3ccccc3)nc(N(CCN(C)C)Cc3ccccc3)nc21 | -58.5% |
| CC1=CC2=NC(=O)CC(C)(C(=O)N(CC(=O)NC(C)(C)C)Cc3cccs3)N2C=C1 (stereo not shown) | -2.79% |
| Cc1sc2ncnc(NCC3(N4CCOCC4)CCCCC3)c2c1C | -23% |
| CCOc1cc(C2c3c(n[nH]c3C)C(=O)N2c2ccc(Br)cc2)ccc1O (stereo not shown) | 10.8% |
| COc1ccc(C2=NS(=O)(=O)N(C)C(C(=O)N3CCC(C(N)=O)CC3)=C2)cc1 | -8.49% |
| O=C(CN1CCC(C(=O)c2ccc(F)cc2)CC1)NCc1ccccc1F | 2.84% |
| COc1ccc(NC(=O)CN2CCN(c3ccccc3Cl)CC2)cc1 | 1.08% |

| Compound | hERG current change (%, negative = inhibition) at 1uM |
| --- | --- |
| COc1ccc(CCC(C)NCc2cccc(Br)c2)cc1 (stereo not shown) | -32.1% |
| CCOC(=O)c1cnc2ccc(OCC)cc2c1N1CCN(C)CC1.Cl | -15.6% |
| Cc1ccc(CNC(=O)CSc2nc3ccccc3c(=O)n2CCCO)cc1 | -51.3% |
| Fc1ccc2[nH]c3c(NCCN4CCOCC4)ncnc3c2c1 | 8.84% |
| O=C1CC2(CCN(C(=O)c3ccccc3Cl)CC2)Oc2ccccc21 | -27.6% |
| Cc1cccc(OCC(O)Cn2c(=N)n(CCN3CCOCC3)c3ccccc32)c1.Cl (stereo not shown) | -8.29% |
| COc1ccc(N2CCN(CC(O)COc3ccc(C)cc3C)CC2)cc1.Cl (stereo not shown) | -54.6% |
| COc1cc(OC)cc(C(=O)Nc2ccc3c(c2)OCCO3)c1 | 7.93% |
| O=C(CCN1CCCCC1)Nc1ccc(Cl)cc1C(=O)c1ccccc1 | -42.9% |
| CCC(C)NS(=O)(=O)c1ccc(NC(C)=O)cc1 (stereo not shown) | 11.2% |
| O=C(Cn1cccc1C(=O)c1ccccc1)NCCCN1CCc2ccccc2C1 | -41.7% |
| CCc1nnc(N2C(=N)SCC2=O)s1 | 4.71% |
| Cc1ccc(S(=O)(=O)N(CC(O)CN2CCOCC2)c2cccc([N+](=O)[O-])c2)cc1 (stereo not shown) | 2.27% |
| COC(=O)C1C(=O)NCC1c1ccc(C)cc1 (stereo not shown) | 11.9% |
| COc1cccc(C2=NOC(C(=O)N3CCN(C(=O)c4ccco4)CC3)C2)c1 (stereo not shown) | -16.3% |
| O=CNc1ccc(OP(=O)(Oc2ccccc2)Oc2ccccc2)cc1 | 1.71% |
| CCC(=O)OCC(=O)Nc1ccc([N+](=O)[O-])cc1OC | 9.97% |
| Cc1ccccc1NC(=O)CSC(N)=O | 24% |
| CCOc1ccc2nc(N3CCC(C(=O)N4CCN(c5ccccn5)CC4)CC3)sc2c1 | -17.4% |
| CCN(CC(=O)NCc1ccc(F)cc1)C(=O)CN1CCN(c2cc(Cl)ccc2C)CC1 | -68.2% |
| O=C(N/N=C/c1ccc(Cl)s1)C(O)c1ccccc1 (stereo not shown) | 16.4% |
| CNC(=S)N(CCc1c(C)[nH]c2ccc(C)cc12)Cc1ccco1 | -2.69% |
